The results in this text go back to the supplement of paper PMC6331611.

± gives the standard deviation of the averaged measurements. The full ranking holds about 1,600 compounds; the median of “normalized intracellular growth (luminescence, IQM-normalized) in RAW264.7 macrophages” is about 1, and the lowest 2% start at about 0.43. The list comes from a sample in which the lowest values are over-represented; it also holds similar structures and randomly drawn compounds.

The experiment deals with Salmonella enterica serovar Typhimurium SL1344. Kind of experiment: normalized intracellular growth (luminescence, IQM-normalized) in RAW264.7 macrophages (fraction of plate interquartile mean); higher = more bacterial growth (less inhibition). The conditions noted are these: 10 µM.

The molecule `CCn1cc(C(=O)O)c(=O)c2cc3c(cc21)OCO3` gave a normalized intracellular growth (time point: T3 (3 h)) of 0.923 ± 0.032 and a normalized intracellular growth (time point: Tfinal (~6 h)) of 0.192 ± 0.011.
In the same order, the values of `CN1C[C@H](C(=O)N[C@]2(C)O[C@@]3(O)[C@@H]4CCCN4C(=O)[C@H](Cc4ccccc4)N3C2=O)C=C2c3cccc4[nH]cc(c34)C[C@H]21` are 1.03 ± 0.02 and 0.769 ± 0.38.
On to `CC[C@H]1[C@@H]2C[C@H]3[C@@H]4N(C)c5ccccc5[C@]45C[C@@H]([C@@H]2[C@H]5O)N3[C@@H]1O`, for which the normalized intracellular growth by setting is: (time point: T3 (3 h)) 1.07 ± 0.066; (time point: Tfinal (~6 h)) 0.799 ± 0.035.
For `N=C1NC(=O)N2CC12` (stereo not given), the normalized intracellular growth (time point: T3 (3 h)) worked out at 1.051 ± 0.0073 and the normalized intracellular growth (time point: Tfinal (~6 h)) is 0.853 ± 0.12.
In the same order, the values of `Oc1ccc(Cl)cc1` are 1.02 ± 0.017 and 1.13 ± 0.023.
As to `O=[N+]([O-])OCC(CO[N+](=O)[O-])O[N+](=O)[O-]`, the normalized intracellular growth is, setting by setting: (time point: T3 (3 h)) 1.01 ± 0.044; (time point: Tfinal (~6 h)) 0.68 ± 0.22.
With `CC[C@@H](c1cccc(O)c1)[C@@H](C)CN(C)C`, the normalized intracellular growth by setting is: (time point: T3 (3 h)) 1.09 ± 0.081; (time point: Tfinal (~6 h)) 0.708 ± 0.38.
In the same order, the values of `C[CH2][Hg][S]c1ccccc1C(=O)[O-].[Na+]` are 0.4 ± 0.083 and 0.819 ± 0.26.
With `O=C([O-])Cc1ccccc1.[Na+]`, the normalized intracellular growth is 1.15 ± 0.043 (time point: T3 (3 h)) and 0.699 ± 0.11 (time point: Tfinal (~6 h)).
As to `CCCCOC(=O)c1ccccc1C(=O)OCCCC`, the normalized intracellular growth turned out to be 1.029 ± 0.01 (time point: T3 (3 h)) and 1.11 ± 0.15 (time point: Tfinal (~6 h)).
`CC(=O)[O][Hg][c]1ccccc1`: the normalized intracellular growth (time point: T3 (3 h)) stood at 0.575 ± 0.093 and the normalized intracellular growth (time point: Tfinal (~6 h)) was 0.336 ± 0.15.
For the molecule `C=C/C=C\CC1=C(C)[C@@H](OC(=O)[C@@H]2[C@@H](/C=C(\C)C(=O)OC)C2(C)C)CC1=O.C=C/C=C\CC1=C(C)[C@@H](OC(=O)[C@@H]2[C@@H](C=C(C)C)C2(C)C)CC1=O`, the normalized intracellular growth runs as follows: (time point: T3 (3 h)) 1.01 ± 0.014; (time point: Tfinal (~6 h)) 0.938 ± 0.13.
Regarding `CC([C@H](O)c1ccccc1)N(C)C` (stereo not given in full), the normalized intracellular growth was 0.977 ± 0.096 (time point: T3 (3 h)) and 1.08 ± 0.12 (time point: Tfinal (~6 h)).
Regarding `C#CC(C)(O)CC` (stereo not given), the normalized intracellular growth (time point: T3 (3 h)) was 0.971 ± 0.038 and the normalized intracellular growth (time point: Tfinal (~6 h)) came to 0.758 ± 0.24.
`Oc1cc(Cl)ccc1Oc1ccc(Cl)cc1Cl` yielded a normalized intracellular growth (time point: T3 (3 h)) of 0.343 ± 0.083 and a normalized intracellular growth (time point: Tfinal (~6 h)) of 0.256 ± 0.12.
On to `CC[C@@H](C(=O)[C@@H](C)[C@@H](O)[C@H](C)[C@@H]1O[C@@H]([C@@H](CC)C(=O)O)CC[C@@H]1C)[C@H]1O[C@]2(C=C[C@@H](O)[C@]3(CC[C@@](C)([C@H]4CC[C@](O)(CC)[C@H](C)O4)O3)O2)[C@H](C)C[C@@H]1C`, for which the normalized intracellular growth is, setting by setting: (time point: T3 (3 h)) 1.06 ± 0.083; (time point: Tfinal (~6 h)) 0.73 ± 0.13.
On to `OC[C@@H](O)[C@H]1O[C@@H]2O[C@H](C(Cl)(Cl)Cl)O[C@@H]2[C@H]1O`, for which the normalized intracellular growth reads like this: (time point: T3 (3 h)) 1.01 ± 0.039; (time point: Tfinal (~6 h)) 1.07 ± 0.077.
For `CCN1C[C@]2(COC)[C@H](O)C[C@H](OC)[C@@]34[C@@H]5C[C@@]6(O)[C@H](OC(=O)c7ccccc7)[C@@H]5[C@@](OC(C)=O)([C@@H]([C@H](OC)[C@H]23)[C@@H]14)[C@@H](O)[C@@H]6OC`, the normalized intracellular growth by setting is: (time point: T3 (3 h)) 0.971 ± 0.025; (time point: Tfinal (~6 h)) 0.837 ± 0.045.
In turn, `CC(O)CN1CCN(CC(=O)[O-])CCN(CC(=O)[O-])CCN(CC(=O)[O-])CC1.[Gd+3]` (stereo not given) came in with a normalized intracellular growth (time point: T3 (3 h)) of 0.946 ± 0.083 and a normalized intracellular growth (time point: Tfinal (~6 h)) of 1.23 ± 0.098.
Turning to `Oc1ccc(Cl)cc1Cc1cc(Cl)ccc1O`, the normalized intracellular growth stood at 1.03 ± 0.02 (time point: T3 (3 h)) and 0.859 ± 0.13 (time point: Tfinal (~6 h)).
